Laboratory results: PubChem BioAssay (NCI)
The panel holds about 83,000 compounds, 20% with a hit somewhere; the sample as a whole holds those more often.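 In brief: 96-well plates, 48 h treatment, single concentration, percent growth endpoint.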 Active and inactive are the calls of the source. Rule for the calls: active = growth percent below 10; inactive = the rest.

System: HL-60(TB) leukemia
Assay: NCI-60 one-dose screen, 48 h (100 = growth as untreated, 0 = no growth, -100 = all killed)
Conditions: 10 µM unless noted

Structure (SMILES) | growth
Cn1ccnc1C(=O)/C=C/c1ccc(CC(=O)Nc2ccc(F)cc2)cc1 | 18.8% (inactive)
COc1ccc(CN2C(=O)/C(=C\C(=O)c3ccc(OCCN4CCCC4)cc3)c3ccccc32)cc1 | 4.86% (active)
O=C(/C=C/C(Cl)(Cl)Cl)Nc1ccc(Cl)cc1 | 34.5% (inactive)
CCN(CC)CCCCCCCCNc1c2ccc(Cl)cc2nc2ccc(OC)cc12 | -53.2% (active)
CNC(=O)c1cc(Oc2ccc3nc(NC(=O)Nc4ccc(Cl)cc4)sc3c2)ccn1 | 98.9% (inactive)
O=C(O)c1ccc2c3ccc(C(=O)O)c4c(C(=O)O)ccc(c5ccc(C(=O)O)c1c25)c43 | 111% (inactive)
CC1Cc2ccccc2N1NC(=O)c1ccc(Cl)c(S(N)(=O)=O)c1 (stereo not given) | 92.3% (inactive)
COc1ccc(Cl)cc1NC(N)=S | 101% (inactive)
C/C(=C(\c1ccc(OCCN2CCOCC2)cc1)c1ccc(OC(=O)C2CCCCC2)cc1)c1ccc(Cl)cc1 | 96.4% (inactive)
CC(C)(C)OC(=O)N1CCc2c(sc3ncnc(N/N=C/c4cccc5ccccc45)c23)C1 | 11.5% (inactive)
CCCCCC1CCCCN1C(=O)OCC (stereo not given) | 77.5% (inactive)
O=c1[nH]c(=O)n(C2C[C@@H](O)[C@@H](CO)O2)cc1F (stereo not given in full) | 27.1% (inactive)
c1ccc2c(c1)CCCc1nnc3nc4ccccc4n3c1-2 | 34.2% (inactive)
O=C(Nc1ccccc1)Nc1ccc(C(=O)/C=C/c2ccc(N3CCCC3)cc2)cc1 | 35.2% (inactive)
COc1ccc(CCN2CC=Cn3c2nc2ccccc2c3=O)cc1 | -8.02% (active)
